PubChem BioAssay AID651703 (Broad Institute, 2012)
Among all 1,200 compounds or so, about 970 (81%) were called active. How the calls were made is not given here. So high a share suggests a set chosen from earlier hits. These entries were drawn from the full list. Results with a measured potency or affinity are listed apart.

Each compound was assayed against Transforming acidic coiled-coil-containing protein 3 (Homo sapiens) (UniProt Q9Y6A5) (assay: inhibition of ARNT PAS-B/TACC3 complex formation – biochemical, AlphaScreen, cherry-picked samples, confirmation (AID 651703;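 further: TACC3 partner is the GST-tagged E629A mutant dimer; hits lower the signal meaning they disrupt ARNT binding to TACC3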)). Details: AlphaScreen His-ARNT PAS-B / GST-TACC3 binding, luminescence; series mostly up to 68 µM.

outcome, inactive:
O=C(C[C@@H]1CC[C@@H](NC(=O)c2ccccc2)[C@H](CO)O1)Nc1ccc(-c2ccccc2)cc1, O=C(C[C@H]1CC[C@@H](NC(=O)c2ccccc2)[C@H](CO)O1)Nc1ccc(-c2ccccc2)cc1, O=C(N[C@H]1CC[C@@H](CCn2cc(-c3ccccc3)nn2)O[C@@H]1CO)c1cnccn1, CN1CCC(n2[nH]c(-c3ccccc3)c(Cc3ccccc3)c2=O)CC1, CC(C)NC(=O)N(C)C[C@H]1Oc2ccc(N(C)C)cc2CC(=O)N([C@@H](C)CO)C[C@@H]1C, C[C@H]1CN([C@@H](C)CO)C(=O)c2cc(C#Cc3ccccn3)cnc2O[C@@H]1CN(C)Cc1ccccc1, CC(C)NC(=O)Nc1ccc2c(c1)CC(=O)N([C@H](C)CO)C[C@H](C)[C@H](CN(C)S(=O)(=O)c1cccs1)O2, C[C@@H]1CN([C@@H](C)CO)C(=O)c2cc(NC(=O)CCN3CCOCC3)ccc2O[C@@H]1CN(C)Cc1ccncc1, C[C@H](CO)N1C[C@H](C)[C@H](CN(C)C(=O)NC2CCCCC2)Oc2ccc(NS(=O)(=O)c3cccs3)cc2CC1=O, COc1ccc(-c2cnc3c(c2)C(=O)N([C@H](C)CO)C[C@@H](C)[C@H](CN(C)Cc2cccnc2)O3)cc1, COc1ccc(CN(C)C[C@@H]2Oc3ccc(NC(=O)Cn4cnnn4)cc3C(=O)N([C@@H](C)CO)C[C@H]2C)cc1, Cc1cc(C)n2nc(-c3cccc(Br)c3)cc2n1, N/C(=N\NS(=O)(=O)c1ccccc1Cl)c1ccccn1, S=c1[nH]nc(-c2cc3c(s2)-c2ccccc2CC3)o1, COc1cc2c(cc1OC)-c1cc(Nc3cccc(C)c3)nc(=O)n1CC2, O=C(COC(=O)c1ccc([N+](=O)[O-])o1)NCc1ccccc1, O=C(NCCc1ccccc1)c1ccc(=O)[nH]c1, NS(=O)(=O)c1ccc(CCNC(=O)COC(=O)c2ccc([N+](=O)[O-])o2)cc1, NC(=O)CC(NC(=O)c1ccccc1)c1ccc(NCc2ccccn2)c([N+](=O)[O-])c1 (stereo not drawn), COc1cc(/C=N/NC(=O)CSc2n[nH]c(=O)[nH]c2=O)cc(OC)c1O, O=C(c1cc(-c2ccccc2)on1)N1CCC(N2CCOCC2)CC1, O=C(c1cc(-c2ccccc2)on1)N1CCC(CO)CC1, Cc1[nH]c(=O)[nH]c(=O)c1/C=N/NC(=O)[C@H](C)NC(=O)OC(C)(C)C, COc1ccc(-c2nnc(SCC(=O)NC3CC3)o2)cc1, COC(=O)C[C@@H]1CC[C@@H](NS(=O)(=O)c2ccc(OC)cc2)[C@H](CO)O1, Cc1[nH]cnc1CN1CCc2c(c3ccccc3n2C)C1=O, COc1ccc(C(=O)Nc2nc3ccccc3[nH]2)cc1S(=O)(=O)N1CCOCC1, CCOc1cc2nc(-c3ccc(OC)c(OC)c3)nc(NCCCN3CCOCC3)c2cc1OC, O=C(NCCN1CCOCC1)c1cc(-c2ccccc2)on1, O=C(NCCCN1CCOCC1)c1cc(-c2ccccc2)on1, C#CCOCCOCCOCCNc1nc(N2CCN(C(=O)[C@H](CCCCN)n3cc([C@@H](N)CC(N)=O)nn3)CC2)nc(N2CCN(C(=O)[C@H](CCCCN)n3cc([C@@H](N)CC(N)=O)nn3)CC2)n1, C#CCOCCOCCOCCNc1nc(N2CCN(C(=O)Cn3cc(CCCCN)nn3)CC2)nc(N2CCN(C(=O)[C@H](CCCCN)n3cc(CCCC)nn3)CC2)n1, C#CCOCCOCCOCCNc1nc(N2CCN(C(=O)[C@H](CCC(=O)O)n3cc([C@@H](N)CCCCN)nn3)CC2)nc(N2CCN(C(=O)[C@H](CCCCN)n3cc([C@@H](N)CC(N)=O)nn3)CC2)n1, C#CCOCCOCCOCCNc1nc(N2CCN(C(=O)C([C@@H](C)O)n3cc([C@@H](N)CCCCN)nn3)CC2)nc(N2CCN(C(=O)C([C@@H](C)O)n3cc([C@@H](N)CCCCN)nn3)CC2)n1 (stereo partly drawn), CCOc1cc(C(=O)NC2CC(C)(C)NC(C)(C)C2)cc(OCC)c1OCC, c1ccc(CN2CCN(CCCNc3ccc4nnc(-c5ccccc5)n4n3)CC2)cc1, Oc1cccc(CN2CCOCC2)c1O, COc1ccc(C(=O)NNC(=O)Cc2coc3cc(OC)ccc23)cc1, CCN(/N=C/c1ccccc1)c1cc(=O)n(C)c(=O)[nH]1, O=C(Nc1ccccc1)N1CCCCN2[C@H](C1)[C@H](c1ccc(C#CC3CC3)cc1)[C@@H]2CO, CC(C)(C)c1cc(C(=O)NCCCn2ccnc2)cc(C(C)(C)C)c1, O=C(NCCCn1ccnc1)c1cc(-c2ccccc2)on1, COc1ccc(-c2cnc3c(c2)C(=O)N([C@H](C)CO)C[C@H](C)[C@H](CN(C)Cc2cccnc2)O3)cc1, O=C(O)C1C2C=CC(C2)C1C(=O)NCCCn1ccnc1 (stereo not drawn), O=C(C1CC1)N1CCc2cc(Br)cc(S(=O)(=O)NCc3ccccn3)c21, CN(c1ccc(C(=O)N2CCc3ccccc3C2)cc1)S(C)(=O)=O, CO[C@H]1CN(C)C(=O)c2cc(NS(=O)(=O)CC(F)(F)F)ccc2OC[C@H](C)N(Cc2cccnc2)C[C@@H]1C, O=C(Nc1ccc(Br)cn1)c1cccc(C(=O)Nc2ccc(Br)cn2)c1, O=C(NC1Cc2ccccc2C1)c1cc(-c2ccccc2)on1, c1c[nH]c(CN2CCN(Cc3ncc[nH]3)CC2)n1, CC1(C)CC(=O)C=C(Nc2ccccc2N)C1, O=c1[nH]cnc2c1C(c1ccccc1[N+](=O)[O-])c1c(nc[nH]c1=O)O2, O=C(NCCCCO)c1cc(-c2ccccc2)on1, O=C1CN(C(=O)COC(=O)c2ccc([N+](=O)[O-])o2)c2ccccc2N1, O=C(O)c1c[nH]c2c([N+](=O)[O-])cccc2c1=O, O=C(N/N=C/c1c(Cl)nc2ccccn2c1=O)c1cccnc1, C[C@H](CO)N1C[C@H](C)[C@@H](CN(C)C(=O)Nc2ccc(C(F)(F)F)cc2)Oc2ncc(C3=CCCC3)cc2C1=O, O=C(Nc1cnc2ccccc2c1)c1cc(-c2ccccc2)on1, CCOC(=O)N1CCN(C(=O)CSc2ccc3nnc(-c4ccccn4)n3n2)CC1, O=C(Nc1cccc(F)c1)c1cccnc1NCCc1ccccc1, Cc1ccc(C2=CSC3=NS(=O)(=O)CCN23)cc1, O=C(Nc1ccc2nc(-c3ccccn3)[nH]c2c1)C1CCCCC1, O=C(NN=C1CCCC1)c1ccc(O)cc1O
